Source: PubChem BioAssay
Most compounds without a hit are left out; they make up all but 3.5% or so of the library.
Mtb hypoxia rep: Mtb hypoxia fluorescent reporter inhibition; M. tuberculosis hypoxia-regulated fluorescent reporter, fluorescence; fluorescence inhibition, % (test concentration not listed); 0.1% of 300,000 active; in the data active means fluorescence inhibition mostly above about 23%, no sharp cut-off; inactive means mostly below about 17%
Rv3671c protease: inhibitors of M. tuberculosis serine protease Rv3671c; inhibition, % at 5.96 µM; 0.048% of 320,000 active; AID 2606; in the data active means inhibition above about 38%;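 further: extracellular domain of Rv3671c used as enzyme; 0% = enzyme with DMSO and 100% = no enzyme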
GDH-TPI counter-1: GDH-TPI coupled enzyme inhibition counter-screen. GDH-TPI coupled enzyme counterscreen, NADH absorbance. inhibition, % at 4.8 µM. 1.2% of 360,000 active; in the data active means inhibition above about 30%;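 further: 0% = DMSO wells and 100% = wells lacking the enzyme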
FBA Mtb inh: inhibits M. tuberculosis FBA enzyme; P9WQA3; purified M. tuberculosis FBA, fluorescence read-out; inhibition, % at 1 µM; 2.3% of 360,000 active; AID 588726;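 further: 0% = vehicle and 100% = reference inhibitor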
FadD28 binding: inhibitors of Mycobacterium tuberculosis FadD28 bisubstrate binding; FadD28 bisubstrate probe binding, fluorescence polarization; 0.22% of 360,000 active; inhibition, % at 12.5 µM; in the data active means inhibition above about 8.5%, passing the limit was not always enough
Mtb UGM inh: blocks M. tuberculosis UGM enzyme; P9WIQ1; purified UGM, fluorescence polarization probe displacement; inhibition, % at 10 µM; 0.06% of 320,000 active; in the data active means inhibition above about 10%, passing the limit was not always enough
Target sequence (P9WIQ1 whole entry, looked up): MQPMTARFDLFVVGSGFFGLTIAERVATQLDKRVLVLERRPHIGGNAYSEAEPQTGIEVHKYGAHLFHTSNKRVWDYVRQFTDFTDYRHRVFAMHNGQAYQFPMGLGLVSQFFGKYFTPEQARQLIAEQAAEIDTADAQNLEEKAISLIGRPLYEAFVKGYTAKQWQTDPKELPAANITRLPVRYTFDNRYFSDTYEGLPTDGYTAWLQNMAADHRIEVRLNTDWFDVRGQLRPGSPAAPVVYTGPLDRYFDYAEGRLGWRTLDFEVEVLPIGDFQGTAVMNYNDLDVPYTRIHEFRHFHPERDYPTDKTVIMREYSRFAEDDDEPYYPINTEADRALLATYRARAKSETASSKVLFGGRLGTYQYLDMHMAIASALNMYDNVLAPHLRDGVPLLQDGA
Mtb FBA inh conf: confirmation of M. tuberculosis fructose-bisphosphate aldolase inhibitors; shares compounds with FBA Mtb inh; purified M. tuberculosis FBA, fluorescence read-out; inhibition, % at 1 µM; 78% of 5,600 active; AID 651616;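 further: 0% = vehicle wells and 100% = reference inhibitor wells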
GDH-TPI counter-2: counter-screen for M. tuberculosis FBA inhibitors: GDH-TPI coupled enzyme inhibition. AID 652141. shares compounds with FBA Mtb inh. GDH-TPI coupled enzyme counterscreen, fluorescence. 81% of 5,600 active. inhibition, % at 1 µM; in the data active means inhibition above about 10%
GDH-TPI dose: GDH-TPI dose response counter-screen for Mtb FBA; shares compounds with FBA Mtb inh; GDH-TPI coupled enzyme assay, fluorescence, artifact counterscreen; IC50, µM; 79% of 170 active; AID 652145; call rule not given here
Active calls of the source: *; x = no result given; + = active, no number. Unless noted, no stated cut-off is given here; in the data, active means inhibition above about 27%; inactive means the rest.

SMILES | Mtb hypoxia rep | Rv3671c protease | GDH-TPI counter-1 | FBA Mtb inh | FadD28 binding | Mtb UGM inh | Mtb FBA inh conf | GDH-TPI counter-2 | others
CCN(CC)CCCNc1nc(C)cc(COC)c1C#N | 13 | 3 | 6 | 76* | -1 | 1 | 114* | 103*
Cc1cc(OCC(=O)N2CCC[C@@H]2C(=O)O)c2c(C)c(C)c(=O)oc2c1 | x | -3 | 8 | 84* | -1 | -3 | 123* | 98*
Cc1ccc2oc(-c3cccc(NC(=O)C4CCCO4)c3)nc2c1 (configuration not stated) | 1 | 5 | 9 | 51* | -3 | -1 | 120* | 98*
COc1cc(/C=N/N=C2/C(=O)Nc3ccccc32)ccc1O | x | 9 | 16 | -7 | -3 | 2 | x | x
COc1ccccc1-c1nnc(N)s1 | -2 | 6 | 4 | 46* | 1 | 0 | 86* | 76*
CC(C)(C)c1ccc(C=NNc2nncn2N)cc1 | -2 | x | x | x | x | x | x | x
CC(Oc1ccc(Cl)cc1Cl)C(=O)NCc1ccncc1 (configuration not stated) | 6 | 8 | 8 | 0 | 0 | 2 | x | x
CCCCN1CC(=O)N2C3c4ccccc4OCC3C(C(=O)OCC)[C@]2(C)C1=O (some centres not stated) | 11 | x | x | x | x | x | x | x
Cn1c(=O)c2cc(NC(=O)CCc3ccc(O)cc3)ccc2n1Cc1cccc(C(F)(F)F)c1 | x | x | 7 | 101* | 1 | x | 7 | -7
Cc1nc2ccccc2c(=O)n1CCc1ccccc1 | 9 | -9 | -3 | 2 | -1 | -3 | x | x
CCn1nc2cc(C(=O)NCC34CC5CC(CC(C5)C3)C4)ccc2c1OC | 6 | 2 | 11 | 28* | 2 | -2 | 14 | -5 | GDH-TPI dose=4*
CN(C)c1nc(-c2ccc([N+](=O)[O-])cc2)cs1 | x | -4 | 12 | 34* | -1 | -1 | 194* | 142*
NC(=O)C1CCN(C(=O)c2ccc3ncsc3c2)CC1 | x | x | 4 | -2 | -3 | x | x | x
CCCCOCCCNC(=O)NC(C(=O)OC)C(C)C (configuration not stated) | -1 | x | x | x | x | x | x | x
COc1ccc2[nH]c(C(=O)NCCc3ccccc3)cc2c1 | 18 | 7 | -3 | 48* | 0 | 2 | 5 | -4
NC(=O)c1ccc(NC(=O)COC(=O)C=Cc2cccs2)cc1 | 1 | x | x | x | x | x | x | x
O=[N+]([O-])c1ccccc1S(=O)(=O)N1CCCC(C(F)(F)F)C1 (configuration not stated) | 11 | 4 | 19 | 41* | -1 | -1 | 46* | 39*
CCC(=O)N1N=C(c2cccs2)CC1c1ccco1 (configuration not stated) | 5 | -5 | 2 | 3 | -1 | 0 | x | x
CC(=NNC(=O)CSc1nc(C)cc(C)n1)c1cccc([N+](=O)[O-])c1 | -1 | x | x | x | x | x | x | x
CC(=O)C1=C(C)N(CC2CC2)C(=O)NC1c1cccs1 (configuration not stated) | 3 | x | x | x | x | x | x | x
CC(=NNC(=O)c1cccc(S(=O)(=O)N2CCCC2)c1)c1ccc(C)cc1 | -6 | x | x | x | x | x | x | x
O=C(O)c1cccc2sc3cc(Cl)ccc3c(=O)c12 | 6 | -3 | 13 | 63* | -4 | -1 | 157* | 126*
O=C(CC1CC=CCCC(=O)OC(c2ccccc2)CNC1=O)NCCO (configuration not stated) | 10 | x | x | x | x | x | x | x
CCc1ccc(NC(=O)Cc2cn(C)c3ccccc23)cc1 | 6 | -5 | -3 | 1 | 1 | 0 | x | x
COc1cc(C=NNC(=O)C(=O)NCc2cccnc2)ccc1O | -1 | x | x | x | x | x | x | x
COc1ccc(-c2oc3ncn4nc(COc5ccccc5)nc4c3c2-c2ccc(OC)cc2)cc1 | -5 | 0 | 9 | 2 | -1 | 1 | x | x
CCCOc1ccc(C(=O)NN=Cc2c[nH]c3ccc(Br)cc23)cc1 | 5 | x | x | x | x | x | x | x
CCCCCn1c(N)c(C(=O)NCc2cccs2)c2nc3ccccc3nc21 | -2 | -96 | x | x | x | 3 | x | x
O=Cc1cn(-c2ccccc2)nc1-c1cc2cc(O)ccc2oc1=O | -13 | 6 | 34* | 32* | -3 | -1 | 82* | 57*
CS(=O)(=O)NN1C(=O)c2ccccc2NC1c1ccccc1 (configuration not stated) | -9 | -5 | 4 | 34* | -1 | 2 | 13 | -4 | GDH-TPI dose=5.4*
